# Hits are enriched below; roughly 0.31% of the tested compounds scored in any of these assays.
# TRPML1 inh = human mucolipin-1 channel inhibition | 0.02% of 390,000 active | Q9GZU1 | AID 624415 | TRPML1-inducible cells, Ca2+ dye fluorescence, FDSS; active compounds read low; inhibition of EC80 agonist-evoked calcium signal | activity change, negative = inhibition, % (concentration not given with the values); in the data active = activity change below about -50%; inconclusive = between about -30% and that limit;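 note: stimulus is agonist 54-4 at its EC80 concentration; % is set by controls: 0 for no effect and ±100 for the full control effect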
# Target sequence (Q9GZU1 whole entry, looked up): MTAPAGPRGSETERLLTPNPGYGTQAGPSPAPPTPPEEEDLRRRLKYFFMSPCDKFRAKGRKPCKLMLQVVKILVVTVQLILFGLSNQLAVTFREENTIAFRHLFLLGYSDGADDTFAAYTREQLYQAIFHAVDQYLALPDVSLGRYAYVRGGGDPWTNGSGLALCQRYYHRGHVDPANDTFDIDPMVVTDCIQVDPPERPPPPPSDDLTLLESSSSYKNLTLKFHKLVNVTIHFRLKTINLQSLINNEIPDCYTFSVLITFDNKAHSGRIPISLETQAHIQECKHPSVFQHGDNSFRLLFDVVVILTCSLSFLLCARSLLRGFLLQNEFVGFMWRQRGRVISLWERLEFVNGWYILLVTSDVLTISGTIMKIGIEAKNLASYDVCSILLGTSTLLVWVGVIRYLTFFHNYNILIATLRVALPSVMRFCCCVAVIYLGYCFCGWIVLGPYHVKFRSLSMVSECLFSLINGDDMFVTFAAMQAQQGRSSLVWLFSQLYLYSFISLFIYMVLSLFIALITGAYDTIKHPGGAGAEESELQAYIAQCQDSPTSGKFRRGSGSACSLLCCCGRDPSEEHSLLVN
#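 TRPML1-DL cells, Tet-induced overnight (~16 h, 37 °C) at 1,500 cells/well, were loaded with Ca8 no-wash dye plus quencher for 45-90 min at room temperature. Compounds were pinned during FDSS kinetic reading; agonist 54-4 at EC80 (4 uM final) then added.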
# TRPV1 potentiator = potentiators of human vanilloid receptor 1 (TRPV1); TRPV1-expressing cells, Fluo-8 calcium influx, capsaicin EC20 potentiation; potentiation, % at 8.33 µM; 0.02% of 320,000 active; AID 540277; in the data active = potentiation above about 80%; inconclusive = between about 30% and that limit; note: 0% is about no effect
#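 TRPV1-expressing cells were cultured overnight at 35.5C and loaded with Fluo-8 calcium dye for 40 to 90 min at room temperature. After a 10 s baseline, compound was added and calcium influx was read kinetically for 3 min (ex 480/em 520 nm).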
# TRPV1 agonist = agonists of human vanilloid receptor 1 (TRPV1) | Q8NER1 | TRPV1-expressing cells, Fluo-8 calcium influx, agonist mode | activation, % at 8.33 µM | 0.19% of 320,000 active; in the data active = activation above about 80%; inconclusive = between about 30% and that limit; note: 0% is about no effect
#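 TRPV1-expressing cells were cultured overnight at 35.5C and loaded with Fluo-8 calcium dye for 40 to 90 min at room temperature. After a 10 s baseline, compound was added and calcium influx was read kinetically for 3 min (ex 480/em 520 nm).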
# TRPML1 ag = human mucolipin-1 channel agonism | TRPML1-expressing cells, Ca2+ dye fluorescence, FDSS | activation, % (test concentration not listed) | 0.12% of 410,000 active | AID 624414; in the data active = activation above about 50%; inconclusive = mostly about 30% to 49%; note: 0% is about no effect
#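 In this qHTS format, compounds were pin-transferred onto Ca8-dye-loaded TRPML1-DL cells induced with Tet overnight, and intracellular Ca2+ fluorescence was recorded kinetically for 110 s after a 10 s baseline. A subsequent 4uM final 54-4 (EC80) addition followed by a second 110 s read served as the antagonist phase.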
# * marks the source's active call; other numbers are inactive results; ? = inconclusive; . = no result given.
SMILES,TRPML1 inh,TRPV1 potentiator,TRPV1 agonist,TRPML1 ag
COc1ccc(NC(=O)C2CCC(CNS(=O)(=O)c3csc(C(N)=O)c3)CC2)cc1 (centres undefined),14,.,.,0
Cc1oc(-c2cccs2)nc1CS(=O)CC(=O)NCCc1ccccc1 (centres undefined),3,-8,87*,0
Cc1nc(Nc2cccc(F)c2)c2oc3ccccc3c2n1,14,17,99*,1
O=C(Nc1ccc(Cl)cc1)c1ccc2snnc2c1,-4,-15,88*,-1
COc1ccc(C2=C(C)C(N3CCC(C(=O)NCc4ccc(C)o4)CC3)=NS2(=O)=O)cc1,-15,.,.,2
Cc1ccc(-n2nc(C)c3c(C)c(CCC(=O)NCc4ccco4)c(C)nc32)cc1,16,-13,82*,1
Clc1ccc(/C=C/c2ccc3ccccc3n2)cc1Cl,.,.,.,0
CC(C)C(=O)Nc1ccc(C(=O)CN2C(=O)NC3(CCOc4ccccc43)C2=O)cc1 (centres undefined),-6,24,91*,0
CCOCCCNC(=O)c1ccc2c(=O)n(CCCOCC)c(=S)[nH]c2c1,-5,-8,-1,1
CCCCCCC[n+]1ccc(/C=C/c2c(C)[nH]c3ccccc23)cc1,.,.,.,57*
CC(=NNC(=O)c1ccncc1)c1ccc2ccccc2c1O,-21,.,.,79*
Cc1ccc(C2/C(=C(\O)c3c(C)nc4c(C)cccn34)C(=O)C(=O)N2CCN(C)C)o1 (centres undefined),-9,.,.,1
CSC1=NSC2=NC(=O)/C(=C\c3cccs3)C(=N)N12,-9,6,1,0
Cc1ccc(-n2ncc(C(=O)N3CCN(C4CCCCC4)CC3)c2C2CCN(C(=O)OC(C)(C)C)CC2)cc1C,-15,.,.,69*
Nc1[nH]c(C(=O)c2ccccc2)c(-c2ccccc2Br)c1C(=O)c1ccccc1,.,.,.,-1
COc1ccc2c(c1C)CCC(C)(C#N)C2=O (centres undefined),-24,.,.,78*
COC(=O)c1ccc(C(=O)N2CCCC(Nc3ccc(C(C)C)cc3)C2)nc1 (centres undefined),17,2,83*,1
Cc1ccccc1-c1ccc(/C=C2/SC(N3CCOCC3)=NC2=O)o1,-3,-2,84*,1
COc1cc(/C=C2\CCCc3c2nc2ccccc2c3C(=O)O)cc(Br)c1O,-21,29,-6,0
CC(C)Oc1ccc(NC(=O)c2ccncc2)cc1,-10,-19,86*,0
CC(C)c1ccc(NC(=O)N2CCOCC2)cc1,-12,-27,95*,0
Cc1nc(Nc2ccc(Cl)cc2)c2oc3ccccc3c2n1,18,1,5,1
O=C(Nc1ccc(C(F)(F)F)cc1)c1ccccc1,32,14,82*,-1
CC(=O)Nc1ccc(S(=O)(=O)N(C#N)c2nc(N(C)C)nc(N(C)C)n2)cc1,-3,-3,-1,0
CC(C)n1ncc2c(C(=O)Nc3ccc(S(N)(=O)=O)cc3)cc(C3CC3)nc21,-7,-6,81*,4
SMILES,TRPML1 inh,TRPV1 potentiator,TRPV1 agonist,TRPML1 ag
CC(=O)Nc1ccc(NC(=O)C2CCCN2S(=O)(=O)c2ccc3c(c2)CCCC(=O)N3)cc1 (centres undefined),7,.,.,0
Cc1cc(C)c2c(=O)c3c(oc2c1)C(=O)N(CCO)C3c1cccc(O)c1 (centres undefined),-56*,-11,-1,0
CC1=C(C(=O)Nc2ccc(C)cc2C)C(c2ccccc2F)n2nc(SCC(=O)c3ccc(C)cc3)nc2N1 (centres undefined),-4,.,.,0
COc1cc2c(c(OC)c1)C(c1ccncc1)CC(=O)N2 (centres undefined),-1,-10,1,0
CC(=O)Nc1ccc(S(=O)(=O)N2CCN(c3ccc(C)c(C)c3)CC2)cc1,12,.,.,3
O=C(Nc1ccccc1)c1ccc(NC2CCCCC2)c(S(=O)(=O)N2CCOCC2)c1,6,15,86*,0
c1ccc2c(c1)oc1c(Nc3ccc4c(c3)OCCO4)ncnc12,14,2,83*,3
CCc1ccc2oc(C(=O)Nc3cccnc3)c(C)c2c1,.,-9,89*,.
COc1cccc(/C=C/C(=O)Nc2ccc3[nH]c(=O)[nH]c3c2)c1,44,4,93*,0
